GSTO1 counter: counter-screen for RBBP9 inhibitors: inhibitors of human GSTO1. P78417. recombinant GSTO1, activity-based probe fluorescence polarization. inhibition, % at 5.96 µM. 300,000 compounds, 1.1% hits;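 active = inhibition above the campaign mean inhibition plus 3 SD, cut at about 35% in these data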;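 also: 0% = GSTO1-1 with DMSO and 100% = wells lacking GSTO1-1 enzyme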
Fam108B inh: Fam108B inhibition, counter-screen for RBBP9 inhibitors; recombinant Fam108B, FP-Rh probe fluorescence polarization; inhibition, % at 9.51 µM; 300,000 compounds, 0.33% hits; AID 1947;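 active = inhibition above the screen mean inhibition plus 3 SD, computed separately per campaign, cut at about 18% in these data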;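 also: inhibitors lower polarization as less probe binds the enzyme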
PAD4 inh: blocks human protein arginine deiminase 4; recombinant PAD4, RCA probe fluorescence polarization; inhibition, % at 6.36 µM; 330,000 compounds, 0.41% hits; AID 485272;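 active = percent inhibition above a cutoff equal to the mean of all tested compounds plus 3 SD, cut at about 15% in these data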;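 also: 0% = PAD4 with RCA probe and DMSO and 100% = probe without PAD4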
LYPLA1 counter: blocks human lysophospholipase 1, a PME1 counter-screen. 320,000 compounds, 0.16% hits. inhibition, % at 5.9 µM. AID 2174. O75608. recombinant LYPLA1, FP-Rh probe fluorescence polarization;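 active = inhibition above the mean of all tested compounds plus 3 SD, set per campaign, cut at about 14% in these data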;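 also: inhibitors block serine hydrolase probe labeling of LYPLA1 so polarization falls; 0% = enzyme with DMSO and 100% = wells lacking LYPLA1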
Target sequence (O75608 whole entry, looked up): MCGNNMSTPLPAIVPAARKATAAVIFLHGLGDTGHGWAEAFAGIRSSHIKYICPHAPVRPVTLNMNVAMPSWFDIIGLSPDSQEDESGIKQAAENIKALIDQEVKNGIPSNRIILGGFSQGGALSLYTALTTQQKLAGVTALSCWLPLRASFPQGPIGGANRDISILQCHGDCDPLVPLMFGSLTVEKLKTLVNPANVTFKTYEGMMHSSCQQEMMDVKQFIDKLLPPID
PME-1 inh: PME-1 (human) inhibition; Q9Y570; recombinant PME-1, FP-Rh probe fluorescence polarization; inhibition, % at 5.9 µM; 320,000 compounds, 0.53% hits;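 active = inhibition above the campaign mean of all compounds plus 3 SD, cut at about 26% in these data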;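 also: competitive labeling of PME-1 active site by serine hydrolase directed probe; 0% = PME-1 with DMSO and 100% = wells lacking PME-1 enzyme; inhibitors block probe labeling so polarization falls and inhibition rises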
Target sequence (Q9Y570 whole entry, looked up): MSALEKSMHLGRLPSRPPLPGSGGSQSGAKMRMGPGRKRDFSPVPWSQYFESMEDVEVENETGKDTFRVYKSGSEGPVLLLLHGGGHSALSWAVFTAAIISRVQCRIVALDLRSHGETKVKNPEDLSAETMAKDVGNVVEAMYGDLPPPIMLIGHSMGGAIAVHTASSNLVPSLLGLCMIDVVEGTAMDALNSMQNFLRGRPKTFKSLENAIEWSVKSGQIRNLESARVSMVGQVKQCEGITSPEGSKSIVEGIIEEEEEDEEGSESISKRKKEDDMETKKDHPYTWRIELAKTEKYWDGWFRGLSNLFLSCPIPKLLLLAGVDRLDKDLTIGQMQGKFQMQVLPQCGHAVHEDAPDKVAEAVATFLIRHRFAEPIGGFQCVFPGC
LYPLA2 inh: blocks human lysophospholipase 2, a PME1 counter-screen. recombinant LYPLA2, FP-Rh probe fluorescence polarization. O95372. inhibition, % at 5.9 µM. 320,000 compounds, 0.38% hits. AID 2177;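 active = inhibition above the screen-wide mean plus 3 SD, limit set per campaign, cut at about 26% in these data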;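 also: 0% = LYPLA2 with DMSO and 100% = wells lacking LYPLA2 enzyme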
GSTO1 confirm: confirmation of human GSTO1 inhibitors; shares compounds with GSTO1 counter; recombinant GSTO1, probe fluorescence polarization; inhibition, % at 5.96 µM; 2,400 compounds, 54% hits;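 active = inhibition above the primary screen's cutoff, its mean inhibition plus 3 SD, cut at about 35% in these data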;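 also: loss of polarization as inhibitors block binding of rhodamine sulfonate ester activity probe; 0% = GSTO1 with DMSO and 100% = wells lacking GSTO1 enzyme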
GSTO1 recomb ABPP: inhibitors of recombinant human GSTO1; 130 compounds, 30% hits; inhibition, % at 1 µM; gel ABPP SE-Rh probe fluorescence; shares compounds with GSTO1 counter; AID 463110;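 active = inhibition of the enzyme GSTO1 above about 75%, limit read from the data; inactive = inhibition below that limit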
Active calls of the source: *. The list is not random: actives were taken first. Their share in the collection is about 1.8%.

For COCCn1cnnc1SCC(=O)c1ccc(S(=O)(=O)N2CCCC2)cc1 the results were GSTO1 counter 61*, Fam108B inh -2, PAD4 inh -7, LYPLA1 counter -4, PME-1 inh 0, LYPLA2 inh -9 and GSTO1 confirm 61*.
O=C1c2ccccc2C(=O)C2OC12 (stereo not given) was read as GSTO1 counter 76*, Fam108B inh 2, PAD4 inh 5, LYPLA1 counter 1, PME-1 inh 7, LYPLA2 inh 3 and GSTO1 confirm 27.
For Cc1cc(/C=C2\SC(=S)NC2=O)c(C)n1C1CC1 the results were GSTO1 counter 40*, Fam108B inh 2, PAD4 inh -5, LYPLA1 counter -3, PME-1 inh -1, LYPLA2 inh 1 and GSTO1 confirm 51*.
CC1(OC(=O)C2CCCC2)C(=O)C=C2C=C(c3ccsc3)N(CC3CC3)C=C2C1=O (stereo not given) was read as GSTO1 counter 40*, Fam108B inh 3, PAD4 inh 11, LYPLA1 counter -1, PME-1 inh -1, LYPLA2 inh -2 and GSTO1 confirm 25.
For O=C(COC(=O)C1CC2C=CC1C2)Nc1ccc2c(c1)OC(F)(F)O2 (stereo not given) the results were GSTO1 counter 2, Fam108B inh 0, PAD4 inh -1, LYPLA1 counter 3, PME-1 inh -2 and LYPLA2 inh 2.
`Cc1nn(Cc2ccc(Cl)cc2Cl)c(C)c1NC(=O)CCl` gave GSTO1 counter 97*, Fam108B inh -3, PAD4 inh -4, LYPLA1 counter 3, PME-1 inh 2, LYPLA2 inh -1 and GSTO1 confirm 97*.
For COc1cc2c(c(OC)c1OC)-c1c(cc3c(c1OC)OCO3)C1OC2[C@@H](C)[C@H]1C (stereo not given in full) the results were GSTO1 counter 2, Fam108B inh 1, PAD4 inh 4, LYPLA1 counter -1, PME-1 inh 5 and LYPLA2 inh 1.
CC12CCC(c3c(C(=O)O)nn(-c4ccc(F)cc4)c31)C2(C)C (stereo not given) was read as GSTO1 counter 8, Fam108B inh -4, PAD4 inh -3, LYPLA1 counter -7, PME-1 inh -3 and LYPLA2 inh -1.
For COc1ccc(S(=O)(=O)N2CCOC2CNC(=O)C(=O)NCCN2CCOCC2)cc1 (stereo not given) the results were GSTO1 counter -2, Fam108B inh 4, PAD4 inh 3, LYPLA1 counter -1, PME-1 inh -5 and LYPLA2 inh 5.
`O=S(=O)(c1c(Cl)cc(Br)cc1Cl)N1CCN(C(=S)NC2CC2)CC1` gave PAD4 inh 0.
For CCOc1ccc(C(=O)NC(=S)Nc2cccc(S(=O)(=O)NC3=NCCC3)c2)cc1 the results were GSTO1 counter -5, Fam108B inh -2, PAD4 inh -4, LYPLA1 counter -3, PME-1 inh -3 and LYPLA2 inh 6.
Cc1cccc(NC(=O)Cn2nnc(C(=O)Nc3ccc(F)c(Cl)c3)c2N)c1 was read as GSTO1 counter 43*, Fam108B inh -12, PAD4 inh 5, LYPLA1 counter -5, PME-1 inh -23, LYPLA2 inh -13 and GSTO1 confirm 8.
COc1ccc(S(=O)(=O)N2CCOCC2)cc1NC(=O)CN1CCN(C)CC1 was read as GSTO1 counter 38*, Fam108B inh 2, PAD4 inh -3, LYPLA1 counter 3, PME-1 inh 3, LYPLA2 inh 2 and GSTO1 confirm 4.
`O=C(NC1CCCC1)C(c1ccc(Cl)cc1)N(Cc1ccc(F)cc1)C(=O)CCl` (stereo not given) gave GSTO1 counter 13, Fam108B inh 2, PAD4 inh 1, LYPLA1 counter 4, PME-1 inh -7 and LYPLA2 inh 0.
COC(=O)c1ccc(OC(=O)CN2C(=O)c3ccccc3C2=O)cc1 was read as GSTO1 counter 0, Fam108B inh 9, PAD4 inh -1, LYPLA1 counter 1, PME-1 inh 4 and LYPLA2 inh 1.
For CCOc1ccc2nc(-c3ccccc3)nc(SCC(=O)OC)c2c1 the results were GSTO1 counter 1, Fam108B inh 2, PAD4 inh -4, LYPLA1 counter -1, PME-1 inh -3 and LYPLA2 inh -2.
O=C1C(NS(=O)(=O)c2ccc(Br)cc2)=C(N2CCCCC2)C(=O)c2ccccc21 was read as GSTO1 counter 42*, Fam108B inh 0, PAD4 inh -15, LYPLA1 counter -1, PME-1 inh 11, LYPLA2 inh 6 and GSTO1 confirm 12.
`CN(O)/C=c1/ccc2c(n1)C(=O)C=CC=2` gave GSTO1 counter 64*, Fam108B inh 1, PAD4 inh -9, LYPLA1 counter -2, PME-1 inh 2, LYPLA2 inh 8 and GSTO1 confirm 21.
Screening O=C(CCN1C(=O)/C(=C\c2ccccc2F)SC1=S)N1CCCCC1 returned GSTO1 counter 47*, Fam108B inh 3, PAD4 inh -5, LYPLA1 counter 2, PME-1 inh 3, LYPLA2 inh 3 and GSTO1 confirm 11.
For CC(=O)n1cc([C@H]2C=C(C(=O)Nc3ccccc3)O[C@@H](OCc3ccc(CO)cc3)C2)c2ccccc21 the results were GSTO1 counter -12, Fam108B inh -17, PAD4 inh -2, LYPLA1 counter -16, PME-1 inh -22 and LYPLA2 inh -27.
Screening COc1cccc(-c2nnc(SCC(=O)NC3CCS(=O)(=O)C3)n2C)c1 (stereo not given) returned PAD4 inh -4, LYPLA1 counter 2, PME-1 inh -17 and LYPLA2 inh 0.
`CC(=O)NCc1ccc(S(=O)(=O)N2CCCN(C)CC2)cc1` gave GSTO1 counter 2, Fam108B inh -3, PAD4 inh -4, LYPLA1 counter 0, PME-1 inh -1 and LYPLA2 inh -3.
`CC(C)c1ccc(S(=O)(=O)/N=C2\C=C(NS(=O)(=O)c3ccccc3)C(=O)c3ccccc32)cc1` gave GSTO1 counter 79*, Fam108B inh 6, PAD4 inh 1, LYPLA1 counter -13, PME-1 inh -12, LYPLA2 inh -19 and GSTO1 confirm 75*.
Screening CCn1c(-c2ccccc2Cl)nn(CC(=O)Nc2cc(Cl)ccc2Cl)c1=S returned GSTO1 counter 38*, Fam108B inh 1, PAD4 inh 1, LYPLA1 counter -10, PME-1 inh -8, LYPLA2 inh -8 and GSTO1 confirm 21.

From PubChem BioAssay
